TDP1 cell CPT = DT40-hTDP1 cell growth loss with CPT | chicken DT40 Tdp1-/-;hTDP1 cells + 20 nM CPT, ATP luminescence, 48 h | Potency, µM (titrated, usually from 46.2 µM), without a hit: top-dose activity change, negative = growth inhibition, usual class: inhibitors | 420,000 compounds, 12% hits | AID 686979; further: potency means the concentration at half of the fitted maximal effect; nearly all actives have a fitted effect of over 55% in size
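Cell growth measured by CellTiter-Glo luminescence after a minimum 48 h, 37 C compound exposure with 20 nM CPT in Tdp1-knockout DT40 cells stably expressing hTDP1, seeded 400/well; qHTS titration format.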
DT40 TDP1 no CPT = qHTS for Inhibitors of human tyrosyl-DNA phosphodiesterase 1 (TDP1): qHTS in cells in absence of CPT | DT40 Tdp1-/- hTDP1 cells, no CPT, ATP luminescence, 48 h | Potency, µM (series often up to 46.2 µM), for inactives: at the top dose activity change, negative = growth inhibition, hits mostly inhibitors | 420,000 compounds, 15% hits; further: potency means the concentration at half of the fitted maximal effect; nearly all actives have a fitted effect of over 55% in size
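Seeded 400 DT40-hTDP1 cells/well (vehicle DMSO, no 20 nM CPT); pinned compounds; ≥48 hr at 37 °C; CellTiter-Glo luminescence as viability measure.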
IL-1B inflam inh = blocks inflammasome-driven IL-1 beta release. AID 743279. THP-1 LPS/ATP IL-1B secretion, AlphaLISA, 16 h; hits give low values. 360,000 compounds, 4.7% hits. activity change, % at 57.5 µM; in the data active means activity change below about -50%; inconclusive means mostly about -30% to -49%
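THP-1 cells pretreated 1 hr with compounds (up to 57.5 uM final), then stimulated with LPS (250 ng/mL final) plus ATP (1.25 mM final); secreted IL-1B measured by AlphaLISA after 16 hr, decreased signal indicating inhibition.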
ELG1 repair inh = ELG1-dependent DNA repair inhibition | HEK293T ELG1-luciferase reporter, luminescence, 16 h; DNA damage induced by 5-fluorouridine | Potency, µM (highest dose often 46.1 µM), inactives show at the top dose activity change, negative = inhibition, most hits filed as inhibitors | 330,000 compounds, 2.3% hits; further: potency means the concentration at half of the fitted maximal effect; nearly all actives have a fitted effect of over 55% in size
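Luminescence from the luciferase reporter, measured 30 min after ONE-Glo reagent at room temperature, was the read-out. Beforehand, 2,000 cells per well were exposed for 16 hr at 37 °C to 5-fluorouridine together with compound or vehicle.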
VP16 counter = counter-screen for ROR gamma inhibitors: Gal4-VP16 reporter; 310,000 compounds, 3.5% hits; Drosophila S2 Gal4-VP16 UAS-luciferase, luminescence, 20 h; Potency, µM (top dose mostly 53.6 µM), inactives show top-dose activity, negative = inhibition, actives largely listed as inhibitors; AID 2546;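 further: Gal4-VP16 expression switched on by copper sulfate through the metallothionein promoter; potency means the concentration at half of the fitted maximal effect; nearly all actives have a fitted effect of over 50% in size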
RORgamma inh = blocks mouse ROR gamma transcriptional activity; P51450; Potency, µM (series often up to 53.6 µM), without a hit: top-dose activity change, negative = inhibition, usual class: inhibitors; AID 2551; Drosophila S2 Gal4-RORgamma UAS-luciferase reporter, 20 h; 310,000 compounds, 5.4% hits; further: potency means the concentration at half of the fitted maximal effect; nearly all actives have a fitted effect of over 60% in size
Target sequence (P51450 whole entry, looked up, the tested form may be a part): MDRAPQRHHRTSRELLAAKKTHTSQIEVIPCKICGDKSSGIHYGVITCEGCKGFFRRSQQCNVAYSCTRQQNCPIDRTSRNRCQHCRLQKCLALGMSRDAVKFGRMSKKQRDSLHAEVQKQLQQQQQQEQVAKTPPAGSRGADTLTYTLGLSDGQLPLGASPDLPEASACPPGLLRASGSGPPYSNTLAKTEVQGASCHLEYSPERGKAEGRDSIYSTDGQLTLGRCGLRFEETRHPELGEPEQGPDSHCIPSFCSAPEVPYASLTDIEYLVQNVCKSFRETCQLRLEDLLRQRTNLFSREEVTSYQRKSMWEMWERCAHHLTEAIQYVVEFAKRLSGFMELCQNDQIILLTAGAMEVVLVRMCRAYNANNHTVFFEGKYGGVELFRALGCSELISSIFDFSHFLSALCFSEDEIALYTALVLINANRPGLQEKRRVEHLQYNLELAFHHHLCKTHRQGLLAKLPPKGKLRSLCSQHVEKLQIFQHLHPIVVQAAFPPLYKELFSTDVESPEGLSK
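Luminescence from a UAS-regulated Photinus luciferase reporter in stably transfected Drosophila Schneider cells is measured; decreased signal marks ROR gamma inhibition. Fusion expression is induced by 700 uM copper sulfate for 20 hr.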
Numbers without * were called inactive; ? = inconclusive; nt = not tested or not shown; [ ] = remark or other dose. Hits are enriched below; roughly 21% of the tested compounds scored in any of these assays. Unless noted, the call rests on the fitted dose curve; in most records, active means well fitted curve in the direction sought with a large enough effect; inconclusive means small, poorly fitted or top-dose-only effect, or another doubt; inactive means no such curve, though single readings can be large; an effect the other way counts as inactive or inconclusive. On the % scale 0 is the no-effect control and ±100 the full control effect.

SMILES | TDP1 cell CPT | DT40 TDP1 no CPT | IL-1B inflam inh | ELG1 repair inh | VP16 counter | RORgamma inh
COC(=O)C1=COC(C)C2CN3CCc4c([nH]c5cc(OC)c(OC)cc45)C3CC12 (stereo unspecified) | ? | ? | -21.8 | -9.3% | -4.9% | 2.4%
CCc1nc2ccccc2c(C(=O)OCC(=O)C(C)(C)C)c1C | ? | 18.4µM* | 15.2 | ? | -5.1% | 0.1%
CCOc1ccc(C2Nc3ccc4ccccc4c3-c3c2c(=O)oc2ccccc32)cc1 (stereo unspecified) | ? | ? | -55.0* | 0.0% | -4.3% | 40.0%
COc1ccc(-c2csc(NC(=O)CN3C(=O)NC4(CCCC4)C3=O)n2)cc1OC | -27.1% | -20.3% | -61.7* | 0.9% | nt | nt
O=C(NCCN1CCOCC1)c1cc(-c2ccc(F)cc2)nc2ccccc12 | 6.7% | ? | -3.7 | 10.6% | nt | nt
CCN(CC(=O)Nc1ccccc1OC)CC(=O)Nc1ccccc1-c1ccccc1 | 7.31µM* | 9.2µM* | 26.7 | ? | 5.3% | -0.6%
O=c1c2ccc([N+](=O)[O-])cc2ncn1CCOc1ccc(Cl)cc1 | 18.4µM* | 14.6µM* | -6.4 | ? | -2.5% | -10.9%
CC(C)Oc1cccc(C(=O)C2CCCN(C(=O)c3ccnn3C)C2)c1 (stereo unspecified) | ? | 20.6µM* | 6.9 | ? | -24.0% | 26.7%
COc1cccc(NC(=O)N(C2CCCCC2)C(C)c2cccs2)c1 (stereo unspecified) | 10µM* | 12.6µM* | 1.5 | 7.6% | 0.3% | 17.8%
CCOC(=O)C1=C(c2cccc(Oc3ccccc3)c2)NC(=S)NC1C (stereo unspecified) | ? | 23.1µM* | -19.3 | ? | ? | ?
CN(C(=O)c1cccc(C(F)(F)F)c1)C1CCCc2ccccc21 (stereo unspecified) | ? | ? | 20.3 | 9.6% | 7.3% | 19.7%
COc1ccc(N(CC(=O)Nc2ccc3c(c2)OCO3)S(=O)(=O)c2ccccc2)cc1OC | ? | ? | 8.5 | ? | 1.3% | 1.8%
COc1ccc(Cn2c(=O)[nH]c3cc(C(=O)Nc4ccc(N5CCN(C)CC5)cc4)ccc32)cc1 | ? | ? | -58.9* | -0.9% | -5.3% | 14.8%
O=[N+]([O-])c1cccc(S(=O)(=O)/N=C(/Nc2ccccc2)c2ccccc2)c1 | -8.6% | -13.3% | -3.8 | ? | nt | nt
Cc1ccc(CN2CCOc3ccc(C(C)(O)COc4ccccc4)cc3C2)o1 (stereo unspecified) | 0.3%[9.04 µM] | -13.6% | nt | nt | nt | nt
Cc1nn(C)c(C)c1NC(=O)CSc1nc(C2CC2)nc2c1cnn2-c1ccccc1 | ? | ? | 40.8 | ? | 3.1% | -1.1%
CCC(=O)Nc1ccc(C2C(=O)c3ccccc3C2=O)cc1 | 16.4µM* | 20.6µM* | -3.0 | ? | ? | ?
O=C1C=C(c2ccc3c(c2)oc2ccccc23)C[C@@H](c2ccc(Cl)cc2)C1 | ? | ? | 34.1 | 0.9% | nt | nt
Cc1ccc(S(=O)(=O)N2[C@@H](c3ccc(Br)cc3)C(C(=O)O)=C[C@H]2C(C)(C)C)cc1 | -15.7% | ? | 31.3 | -8.8% | nt | nt
CCC1=NN(C(=O)Cc2ccc(OC)cc2)C(O)(C(F)(F)F)C1 (stereo unspecified) | 29.1µM* | 20.6µM* | 9.6 | -5.1% | ? | 11.2µM*
O=C(CCCNC(=O)c1ccc(Cl)cc1)Nc1nccs1 | -1.6% | -25.0% | 71.7 | 0.1% | nt | nt
COc1ccc(NC(=O)Oc2ccccc2)cc1Cl | -12.6% | -16.5% | -7.4 | 4.0% | 5.2% | 0.3%
Cc1sc2ncnc(N3CCN(S(=O)(=O)c4ccc(F)cc4)CC3)c2c1C | ? | 11.6µM* | -57.3* | ? | 22.4µM* | -39.8%
O=C(Nc1nc(-c2ccccc2)cs1)Nc1ccc(F)cc1F | 9.2µM* | 9.2µM* | -15.9 | ? | -2.0% | -4.0%
